Results: article PMC4552634, “A New Set of Chemical Starting Points with Plasmodium falciparum Transmission-Blocking Potential for Antimalarial Drug Discovery” (PLoS ONE, 2015)
Out of some 13,000 compounds screened, about 3,200 (25%) showed an effect of 50% or more. The list shows a part of the results.

Each compound was assayed on P. falciparum stage V gametocytes. Details: 48 h, 5 µM; inhibitor.
Parameters: BacTiter-Glo ATP luminescence viability of purified stage V gametocytes in 384-well plates, per cent inhibition versus DMSO

Structure (SMILES) | % Inhibition [%]
CCS(=O)(=O)c1ccc(-c2cnc3[nH]cc(-c4ccc(N)cc4)c3c2)cc1 [TCMDC-132582] | 93.29
CN(C)c1nc(NCc2ccccc2)nc(N/N=C/c2cc([N+](=O)[O-])ccc2O)n1 [TCMDC-124126] | 65.13
Cc1cc(NC(=O)c2cc(S(=O)(=O)N3CCCCC3)ccc2C)no1 [TCMDC-124530] | 23.56
Cc1[nH]c(C)c(-c2ccc(C(=O)c3ccc(Cl)cc3)cc2)c(=O)c1Br [TCMDC-137407] | 68.89
COc1cc2nc(N3CCC(CNC(=O)c4ccc(-c5ccc(C#N)cc5)cc4)CC3)nc(N)c2cc1OC [TCMDC-138713] | 15.4
COc1ccc2c(NN=Cc3cccc(C)n3)ccnc2c1 [TCMDC-142031] | -34.06
C=CCC1OC(=O)c2cc(OC)cc(OC)c21 (stereo not drawn) [TCMDC-138677] | 106
COc1ccc(-c2ccc(NC(=O)c3cccc(Cl)c3)cc2)cc1CN(C)CCN(C)C [TCMDC-133335] | 14.93
O=[N+]([O-])c1ccc(C=NNc2nc3ccccc3[nH]2)cc1 [TCMDC-124105] | -75.71
CC(CCc1ccccc1)NCC(O)c1cccc([N+](=O)[O-])c1 (stereo not drawn) [TCMDC-125728] | -0.1444
Cc1ccc(NC(=O)c2ccnc(N3CCN(c4ccncc4)CC3)c2)cc1F [TCMDC-135102] | 18.96
COc1ccc(Nc2nc(NCc3cccnc3)cc(-c3ccc(OC)cc3)n2)cc1 [TCMDC-133467] | 9.957
OCCN1CCN(Cc2cccc(-c3cccc(-c4nc5ccc(F)cc5[nH]4)c3)c2)CC1 [TCMDC-133035] | -22.3
CN(C)CCC1CCN(CCS(=O)(=O)c2cccc(Nc3ncc(-c4cccc(F)c4)cn3)c2)CC1 [TCMDC-134374] | 1.071
O=C(/C=C/c1ccc(-c2nc3ccc(Cl)cc3[nH]2)cc1)NCc1cccc(F)c1 [TCMDC-140444] | -5.382
COc1ccc(S(=O)(=O)NC2CCN(c3ccc(C(F)(F)F)cc3NC(=O)OCC(C)C)CC2)cc1 [TCMDC-134275] | 14.87
CC(C)CNCc1ccc(-c2ccc(CN(C(=O)NC3CCCCC3)C3CCN(Cc4ccccc4)CC3)cc2)cc1 [TCMDC-140635] | 103.7
COc1ccc(C2CCN(CCN3CCC(NC(=O)c4ccc(-c5cccc(C(F)(F)F)c5C(F)(F)F)cc4)CC3)CC2)c(OC)c1 [TCMDC-135427] | -31.75
Fc1ccc2nc(-c3cccc(-c4ccc(CN5CCN(c6ccncc6)CC5)cc4)c3)[nH]c2c1 [TCMDC-132918] | 89.6
Cc1cccc2[nH]c(-c3cccc(-c4ccc(NC(=O)Cc5cnc[nH]5)cc4)c3)nc12 [TCMDC-136951] | 17.26
COc1ccc(-c2cccc(NC(=O)c3ccc(Cl)cc3)c2)cc1CN1CCC(O)CC1 [TCMDC-132606] | -74.32
COc1cc(C(=O)Nc2cccc(-c3cn4cccc(C)c4n3)c2)cc(OC)c1OC [TCMDC-123644] | 23.2

Structure (SMILES) | % Inhibition [%]
Cc1cc(Nc2cccc(C(F)(F)F)c2)nc2ccc(NC(=O)c3ccc(=O)[nH]c3)cc12 [TCMDC-125286] | -51.61
O=C(NCCCCCN1CCC(c2c[nH]c3ccccc23)CC1)Nc1cccc(C(F)(F)F)c1 [TCMDC-139217] | -48
Cc1ccc(-n2c(Sc3ncnc4sccc34)nnc2N2CCCC2)cc1 [TCMDC-125247] | 65.97
CCOC(=O)c1ccc(NCc2ccccn2)cc1 [TCMDC-123821] | -4.555
Nc1ncc(-c2ccc(F)cc2)cc1-c1nc2ccc(Cl)cc2[nH]1 [TCMDC-138810] | -32.19
Cc1ccc(Nc2nc(C)cc(NC3CCCC3)n2)cc1 [TCMDC-133470] | 43.93
Cc1cc(CNCCCCCCNCc2ccc(Cl)cc2)ccc1O [TCMDC-140414] | 43.51
N=C1C=C(N)C(=O)c2ccccc21 [TCMDC-141992] | 106.9
CCCCc1ccc(-c2c(N)nc(N)nc2CC)cc1 [TCMDC-138064] | -26.34
c1cc(CNCCc2ccncc2)cc(-c2cccc(-c3nc4ccccc4[nH]3)c2)c1 [TCMDC-132858] | 84.49
CC(C)CCN(Cc1cncn1Cc1ccccc1F)C(=O)c1cncc(-c2ccccc2)c1 [TCMDC-132470] | 20.84
COc1cc(NCC2(CNCc3cn(Cc4ccccc4)c4ccccc34)CCCCC2)nc2ccccc12.Cl [TCMDC-140539] | 107.8
CN1CCC(NC(=O)c2cc(Oc3ccc4c(c3)CCN4C(=O)Nc3cccc(C(F)(F)F)c3)ccn2)CC1 [TCMDC-141751] | 51.02
CC(C)C[C@H](NC(=O)c1cccc(F)c1)C(=O)N[C@H](/C=N/NC(=O)c1ccccc1)CCc1ccccc1 [TCMDC-135679] | 8.745
CN1CCN(CCCN(Cc2csc(-c3ccc(CNCc4ccccc4)cc3)n2)S(=O)(=O)c2ccccc2)CC1 [TCMDC-141600] | 63.87
Cc1cc2c3c(N)nc(N)nc3ccc2n1C(C)C [TCMDC-137864] | -11.65
CN1CCN(c2ccc3nc(-c4ccc5nc(-c6ccc(O)cc6)[nH]c5c4)[nH]c3c2)CC1 [TCMDC-125507] | 11.14
COc1cc2ncnc(Nc3ccc(OC(F)(F)c4ccccc4)cc3)c2cc1OC [TCMDC-131925] | 12
CS(=O)(=O)Nc1cccc(-c2cnc3[nH]cc(-c4ccc(CN)cc4)c3c2)c1 [TCMDC-136218] | 33.32
CCN(CC)CCCC(C)Nc1ccnc2cc(Cl)ccc12 (stereo not drawn) [TCMDC-123988] | 8.457
CCc1nonc1NC(=O)c1oc2c(C)c(C)ccc2c1C [TCMDC-123827] | 4.304
CCOC(=O)c1c(NC(NC(=O)c2ccc(C(C)(C)C)cc2)C(Cl)(Cl)Cl)sc2c1CCCC2 (stereo not drawn) [TCMDC-125722] | 17.61

Structure (SMILES) | % Inhibition [%]
Cc1ccc(NC(=O)NC2CCN(c3ccnc4cc(Cl)ccc34)C2)cc1 (stereo not drawn) [TCMDC-133651] | 27.92
O=c1cc(-c2cccc(C(F)(F)F)c2)nc(Nc2ccc(Cl)c(Cl)c2)[nH]1 [TCMDC-132206] | 43.99
COc1cc2c(cc1S(=O)(=O)c1ccc(OCc3ccc(Cl)cc3)cc1)CCN(Cc1ccc(NC(C)=O)s1)CC2 [TCMDC-132326] | -7.841
CCNc1cc(C(=O)N[C@@H](Cc2ccccc2)[C@H](O)CNCCc2ccccc2)cc(N2CCCCS2(=O)=O)c1 [TCMDC-135171] | -2.363
Cc1onc(-c2ccccc2Cl)c1C(=O)Nc1cc(Cl)c(Cl)cc1Cl [TCMDC-123514] | 9.365
FC(F)(F)c1ccc2[nH]c(-c3ccc(-c4cccc(CNCc5ccccc5)c4)s3)nc2c1.O=C(O)C(F)(F)F [TCMDC-132708] | -60.8
CC(=O)Nc1nc(C(=O)Nc2cccc(-c3cccc(-c4nc5ccc(F)cc5[nH]4)c3)c2)cs1 [TCMDC-137124] | 18.32
Cc1ccc(-n2nc(C)c3c2NC(=O)CSC3c2ccsc2)cc1 (stereo not drawn) [TCMDC-124763] | 18.54
OCCN1CCN(Cc2ccc(-c3ccc(-c4nc5ccc(C(F)(F)F)cc5[nH]4)s3)cc2)CC1 [TCMDC-133034] | 6.44
CCOc1cccc(C2c3c(oc4ccccc4c3=O)C(=O)N2CCN(CC)CC)c1 (stereo not drawn) [TCMDC-124476] | -6.195
CCN(CCCN1CCCCC1)c1cc(C)nc(Nc2ccc(Br)cc2F)n1 [TCMDC-132428] | 4.971
CCC(CC(C)C(=O)O)=C(c1ccccc1)c1ccccc1 (stereo not drawn) [TCMDC-131707] | -2.137
O=C(NCCN1CCCCC1)N1CCCN(c2ncnc3cc(-c4ccccc4)sc23)CC1 [TCMDC-134392] | 3.881
O=C(Nc1cccc(C(F)(F)F)c1)N1CCOC(CCN2CCC3(CCc4ccccc43)CC2)(c2ccc(Cl)c(Cl)c2)C1 (stereo not drawn) [TCMDC-135340] | -5.677
CC(C)(C)c1ccc2nc(-c3ccc(C(=O)NCCCc4ccccc4)cc3)[nH]c2c1 [TCMDC-140453] | 68.75
CCCc1cc(OC)c(CC2c3cc(O)c(Cl)cc3C(c3ccccc3)CN2C)cc1OC (stereo not drawn) [TCMDC-137432] | 12.27
NC(=O)c1ccsc1NC(=O)CNC(c1ccc(F)cc1)c1cccs1 (stereo not drawn) [TCMDC-125036] | 5.053
CC1CCN(C(=O)[C@H](Cc2c[nH]c3ccccc23)NS(=O)(=O)c2ccc(Cl)cc2)CC1 [TCMDC-125035] | 69.39
CC(C)(C)c1ccc(NC(=O)c2cccc(CN3CCCN(Cc4ccsc4)CC3)c2)cc1 [TCMDC-135992] | -46.34
CC(Cc1ccc(Oc2ccc(Cl)cc2)cc1)NCC(O)c1cccc(Cl)c1 (stereo not drawn) [TCMDC-131511] | 4.056
Cc1noc(C)c1-c1cccc(CNCc2cccc(-c3csc(-c4nc5ccccc5[nH]4)c3)c2)c1 [TCMDC-133047] | -19.47
Cc1ccc2nc(-c3ccc(C=CC(=O)NC4CCN(Cc5ccccc5)CC4)cc3)[nH]c2c1 [TCMDC-140401] | 2.225
